Assay outcomes: PubChem BioAssay, National Center for Advancing Translational Sciences (NCATS)
NS1 inh: blocks influenza NS1 protein function. Potency, µM (titrated, usually from 46.1 µM), for the others: top-dose activity, positive = more growth. 270,000 tested, 0.4% active. AID 2326; also: potency is read from the fitted curve at half-maximal effect; actives are rising curves; nearly all actives have a fitted effect of over 50% in size
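Growth recovery, yeast-based: influenza A NS1 expressed in S. cerevisiae causes slow growth, and suppressors are detected by OD600. The parent strain without NS1 is used as positive control.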
Pf growth 48h: inhibits P. falciparum growth in the first generation, 48 h; P. falciparum luciferase growth in erythrocytes, 48 h; Potency, µM (top dose mostly 28.7 µM), inactives show at the highest dose activity change, negative = inhibition, actives largely listed as inhibitors; 310,000 tested, 5.9% active; AID 504832; active = well fitted inhibition curve with a large enough effect; inconclusive = small, poorly fitted or top-dose-only effect, or another doubt; inactive = no such curve, though single readings can be large or run the other way; also: potency is read from the fitted curve at half-maximal effect; % is scaled to controls: 0 for no effect and ±100 for the full control effect
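Erythrocytes infected with P. falciparum carrying an integrated firefly luciferase reporter (2% hematocrit, 0.1% parasitemia final) were exposed to compounds in RPMI 1640 with 0.5% Albumax at 37 C, 5% CO2. Growth inhibition was scored as reduced luminescence.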
Cycloheximide cs: counter-screen for Shiga toxin inhibitors: cycloheximide protein synthesis inhibition; max response, %; cell reporter, cycloheximide protein synthesis inhibition counterscreen; 300,000 tested, 12% active; in the data active = max response mostly above about 13%, no sharp cut-off; inactive = mostly below about 14%; also: read at 38.3 µM for the half of the compounds with a filed dose; 0% is about no effect
Pf growth 96h: P. falciparum growth inhibition at 96 hour, primary screen for plastid delayed-death inhibitors | P. falciparum luciferase reporter growth, 96 h | AID 504834 | Potency, µM (series often up to 28.7 µM), for the others: top-dose activity change, negative = inhibition, usual class: inhibitors | 320,000 tested, 6.9% active; active = well fitted inhibition curve with a large enough effect; inconclusive = small, poorly fitted or top-dose-only effect, or another doubt; inactive = no such curve, though single readings can be large or run the other way; also: potency is read from the fitted curve at half-maximal effect; % is scaled to controls: 0 for no effect and ±100 for the full control effect
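96 h incubation, 37 C, 5% CO2, of luciferase-reporter P. falciparum-infected RBCs (2% hematocrit, 0.05% parasitemia final) with test compounds; endpoint luminescence.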
SARS PLpro yeast: blocks SARS-CoV papain-like protease in a yeast assay; 330,000 tested, 0.19% active; S. cerevisiae expressing SARS-CoV PLpro, growth rescue; Potency, µM (highest dose often 32.9 µM), for inactives: top-dose activity, positive = growth rescue, most hits filed as activators; also: potency is read from the fitted curve at half-maximal effect; 0% is about no effect; nearly all actives have a fitted effect of over 55% in size
Shiga inhibitor: Shiga toxin inhibition. Vero cells, Shiga toxin protein synthesis inhibition reporter. inhibition, % at 38.7 µM. 290,000 tested, 9.2% active. AID 2315; in the data active = inhibition mostly above about 28%, no sharp cut-off; inactive = mostly below about 43%; also: 0% is about no effect
Starred values were filed as active, the others as inactive. Only some compounds are listed: those with a hit (about 21% of all), similar ones and a draw of the others. Unless noted, calls follow the shape of the full dose curve.

How did O=C(CSc1ncnc2nc[nH]c12)c1ccccc1 do in these assays?
NS1 inh: 1.1%; Pf growth 48h: 95.0%; Cycloheximide cs: 35.3*; Pf growth 96h: 82.0%; SARS PLpro yeast: -0.9%; Shiga inhibitor: 99.6*

How did Cc1ccc(-n2cc(CNCCN3CCOC3=O)c(-c3cccc(C)c3)n2)cc1 do in these assays?
NS1 inh: -3.6%; Pf growth 48h: 42.4%; Cycloheximide cs: 15.9*; Pf growth 96h: -29.9%; SARS PLpro yeast: -1.1%; Shiga inhibitor: 54.3*

Results for Cc1[nH]c2ccc(C(=O)NCCN3CCOCC3)cc2c1C ?
NS1 inh: 10.5%; Pf growth 48h: 3.2%; Cycloheximide cs: 0.9; Pf growth 96h: 5.6%; SARS PLpro yeast: 0.2%; Shiga inhibitor: -6.7

Results for Oc1cccc2ccc(N3CCOCC3)nc12 ?
NS1 inh: -2.8%; Pf growth 48h: 33.8%; Cycloheximide cs: 24.5*; Pf growth 96h: 18.8%; SARS PLpro yeast: -0.7%; Shiga inhibitor: 27.9

What do the screens show for `Cc1cccc(-n2c(SCC(=O)Nc3ncc(Cl)cc3Cl)nc3ccccc32)c1`?
NS1 inh: 7.1%; Pf growth 48h: inconclusive; Cycloheximide cs: 11.2; Pf growth 96h: 4.65µM*; SARS PLpro yeast: -28.6%; Shiga inhibitor: 13.3

What do the screens show for `O=C(Nc1nccs1)c1ccc(-c2ccccc2Cl)o1`?
NS1 inh: 2.7%; Pf growth 48h: inconclusive; Cycloheximide cs: 44.1*; Pf growth 96h: 15.6%; SARS PLpro yeast: -18.1%; Shiga inhibitor: 76.3*

What do the screens show for `CCOc1ccc(N2C(=O)c3cccnc3C2Nc2ccc(C)cc2)cc1` (configuration not stated)?
NS1 inh: 4.0%; Pf growth 48h: 9.28µM*; Cycloheximide cs: 11.7; Pf growth 96h: 1.65µM*; SARS PLpro yeast: 6.1%; Shiga inhibitor: -10.9

Results for O=C(c1ccco1)N1CCN(c2nc(C(F)(F)F)nc3c2nnn3Cc2ccccc2)CC1 ?
NS1 inh: inconclusive; Pf growth 48h: 9.28µM*; Cycloheximide cs: 5.2; SARS PLpro yeast: -23.6%; Shiga inhibitor: 17.2

Results for COc1ccc(CC(=O)Nc2nc(-c3cc(OC)ccc3OC)cs2)cc1 ?
NS1 inh: 12.3%; Pf growth 48h: 13.3%; Cycloheximide cs: 5.0; Pf growth 96h: inconclusive; SARS PLpro yeast: -7.0%; Shiga inhibitor: -4.5

Results for O=C(O)C1CCN(S(=O)(=O)c2ccc(N3CCCC3C(=O)O)c([N+](=O)[O-])c2)CC1 (configuration not stated) ?
NS1 inh: 7.6%; Pf growth 48h: 4.2%; Cycloheximide cs: 0.4; Pf growth 96h: 11.1%; SARS PLpro yeast: 6.1%; Shiga inhibitor: 5.0

What do the screens show for `c1ccc2c(-n3cccn3)cccc2c1`?
NS1 inh: -8.6%; Pf growth 48h: 49.3%; Cycloheximide cs: 36.5*; Pf growth 96h: -18.0%; SARS PLpro yeast: 2.2%; Shiga inhibitor: 82.8*

How did O=C1CCCC/C=C\C[C@H](CC(=O)N(CCO)Cc2ccccc2)C(=O)N2CCC[C@@H]2CO1 do in these assays?
SARS PLpro yeast: 1.2%

What do the screens show for `CCOc1ccccc1NC(=O)NNC(=O)COc1cccc(C)c1C`?
NS1 inh: -2.2%; Pf growth 48h: -9.8%; Cycloheximide cs: -3.1; Pf growth 96h: 22.0%; SARS PLpro yeast: -1.8%; Shiga inhibitor: -5.6

Results for C[C@@H]1OC(Nc2ccc(N=Nc3ccccc3)cc2)[C@H](O)[C@H](O)[C@H]1O (some centres not stated) ?
NS1 inh: -0.2%; Pf growth 48h: 129.1%; Cycloheximide cs: 35.2*; Pf growth 96h: 170.0%; SARS PLpro yeast: -0.9%; Shiga inhibitor: 52.1*

What do the screens show for `Cc1cc(OC(=O)C(c2ccccc2)c2ccccc2)c([N+](=O)[O-])c(=O)[nH]1`?
NS1 inh: -3.0%; Pf growth 48h: 9.2%; Cycloheximide cs: 5.7; Pf growth 96h: 23.1%; SARS PLpro yeast: 2.7%; Shiga inhibitor: 8.3

What do the screens show for `CCOC(=O)C(NCCCCl)c1ccccc1` (configuration not stated)?
NS1 inh: 5.6%; Cycloheximide cs: 5.2; Pf growth 96h: 77.1%; SARS PLpro yeast: 12.1%; Shiga inhibitor: 32.2

What do the screens show for `CCOC(=O)N1CCC(n2c(SCC(=O)N3CCCC3)nc3ccccc3c2=O)CC1`?
NS1 inh: 11.1%; Pf growth 48h: inconclusive; Cycloheximide cs: -2.2; Pf growth 96h: inconclusive; SARS PLpro yeast: 2.5%; Shiga inhibitor: -7.5

Results for c1ccc2c(N3CCNCC3)cccc2c1 ?
NS1 inh: -36.5%
